Compound activity as filed in PubChem BioAssay.
Shown are actives, neighbours in structure and some others; about 5.2% of the full set was active somewhere.
ALR inh – human ALR oxidase inhibition via reduced H2O2. P55789. purified ALR, DTT oxidation, H2O2 HRP-luminol luminescence. inhibition, % (test concentration not listed). 290,000 compounds, 3.8% hits. AID 485317;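 active means mean replicate inhibition above about 79%, with every replicate also reaching it, limit read from the data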
Target sequence (P55789 whole entry, looked up): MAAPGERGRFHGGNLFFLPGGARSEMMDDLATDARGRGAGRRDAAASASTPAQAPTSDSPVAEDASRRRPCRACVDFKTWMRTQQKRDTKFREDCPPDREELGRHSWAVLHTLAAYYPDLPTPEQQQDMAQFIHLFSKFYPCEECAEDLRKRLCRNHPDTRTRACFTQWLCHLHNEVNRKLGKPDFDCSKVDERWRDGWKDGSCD
Yeast superoxide – yeast age-related superoxide inhibition as caloric restriction mimetic; S. cerevisiae aged cells, superoxide DHE fluorescence; hits give low values; superoxide response (% of plate mean), % at 10 µM; 330,000 compounds, 0.18% hits; AID 2690;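 active means superoxide response under a set limit, about three screen SD below normal, cut at about 65% in these data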;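 further: yeast aged for seven days with compound at 30 °C before DHE staining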
A3G deaminase – APOBEC3G (human) deaminase inhibition; inhibition, % at 20 µM; 330,000 compounds, 0.28% hits; recombinant A3G, ssDNA deamination FAM/TAMRA fluorescence;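 active means inhibition of at least 40% at 20 µM, with no more than 30% in the related APOBEC3A deaminase screen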
NRP1-CendR mod – NRP-1/CendR interaction modulation. O14786. FAM-RPARPAR peptide binding to NRP-1, fluorescence polarization. inhibition, % at 25 µM. 360,000 compounds, 0.85% hits. AID 602438;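 active means inhibition or corrected inhibition above about 18%, plus a signal ratio from 0.5 to 1.5, limit read from the data, passing the limit was not always enough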
PfM18AAP inh – blocks P. falciparum M18 aspartyl aminopeptidase; recombinant PfM18AAP, H-Glu-NHMec fluorogenic cleavage; 290,000 compounds, 1.2% hits; inhibition, % at 7.35 µM;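 active means inhibition above the campaign mean inhibition over all tested compounds plus 3 SD, cut at about 28% in these data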
A3A deaminase – blocks human APOBEC3A ssDNA deamination. AID 493011. P31941. inhibition, % at 20 µM. recombinant A3A, FAM/TAMRA ssDNA deamination fluorescence. 330,000 compounds, 0.41% hits;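 active means at least 40% inhibition at 20 µM here, with at most 30% in a related deaminase screen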
Target sequence (P31941 whole entry, looked up): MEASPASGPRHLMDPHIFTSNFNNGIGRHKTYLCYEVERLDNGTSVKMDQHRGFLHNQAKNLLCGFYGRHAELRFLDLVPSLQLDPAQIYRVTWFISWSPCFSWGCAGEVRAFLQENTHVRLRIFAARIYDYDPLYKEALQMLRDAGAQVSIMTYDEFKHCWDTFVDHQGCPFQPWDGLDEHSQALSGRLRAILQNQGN
Numbers stand for hits; - = inactive; ? = inconclusive; . = not tested or not shown.

SMILES	ALR inh	Yeast superoxide	A3G deaminase	NRP1-CendR mod	PfM18AAP inh	A3A deaminase
O=C(O)c1ccc(/C=N/N2CCN(c3ccccc3)CC2)cc1	-	-	-	-	-	-
CCc1nnc(NC(=O)CSc2nnc(Cc3cc(=O)[nH]c(=O)[nH]3)n2-c2cccc(OC)c2)s1	95.7	-	-	-	-	-
Cc1[nH]c2ccccc2c1C(=O)CN1CCSCC1	97.2	-	-	-	-	-
Oc1cc(-c2ccccc2)c2ccccc2c1	99.0	-	-	-	-	-
COc1cccc(NC(=O)c2cc([N+](=O)[O-])ccc2NCc2cccnc2)c1	-	-	-	-	-	-
CC(Oc1ccc2c3c(c(=O)oc2c1)CCC3)C(=O)NC1CCN(Cc2ccccc2)CC1 (stereo not drawn)	-	-	-	18.0	-	-
Cc1ccc(/C=N/Nc2ncnc3nc[nH]c23)cc1	-	-	-	-	-	-
Cc1ccccc1C(=O)Nc1ccnn1C1CCN(Cc2ccncc2)CC1	-	-	-	-	-	-
CC(C)c1ccc(NC2CCCN(C(=O)c3cccc(N4CCNC4=O)c3)C2)cc1 (stereo not drawn)	95	-	-	-	-	-
Cc1cc(C)cc(NC(=O)COC(=O)Cc2ccccc2F)c1	.	-	-	-	.	-
CCNC(=O)c1cc(Br)ccc1Cl	-	-	-	-	-	-
O=[N+]([O-])c1ccc(O)c(-c2nn[nH]n2)c1	-	-	-	-	-	-
Cc1ccccc1N1CCN(Cc2c[nH]c3ccccc23)CC1	-	-	-	-	-	-
CCCCCCSc1nc(O)c(C2OC(=O)c3c2ccc(OC)c3OC)c(=O)n1CC (stereo not drawn)	98	-	-	-	-	-
O=C(c1cccs1)N1CCN(c2ccc(Cl)cc2)CC1	96.4	-	-	-	-	-
Cc1n[nH]c(=S)n1-c1ccc(Cl)cc1	89	-	-	-	-	-
COc1ccc(Nc2ccccc2N)cc1	98	-	-	-	-	-
Cc1oc(-c2ccccc2)nc1CS(=O)CC(=O)O (stereo not drawn)	.	-	-	-	-	-
Cc1ccc(CCNC(=O)C2CCC(=O)N(Cc3cccc(F)c3)C2)cc1 (stereo not drawn)	-	-	-	-	-	-
CC(C)C(NC=C1C(=O)OC(C)(C)OC1=O)C(=O)O (stereo not drawn)	-	-	-	-	-	-
Cc1c(Cl)c(-c2n[nH]c(=S)n2-c2ccccc2)nn1C	92	-	-	-	-	-
CCN1C/C(=C/c2ccc(N3CCOCC3)cc2)C(=O)/C(=C/c2ccc(N3CCOCC3)cc2)C1	-	-	.	-	-	.
COc1ccc(NC2CCCN(C(=O)c3cccnc3)C2)cc1 (stereo not drawn)	97	-	-	-	-	-
CC1=C(C)CS(=O)N(c2ccc(S(N)(=O)=O)cc2)C1 (stereo not drawn)	-	-	-	-	29.8	-
CCOC(=O)C1C(=O)CC(C)(O)C(C(=O)OCC)C1c1ccc(N(CC)CC)cc1 (stereo not drawn)	98.1	-	-	-	-	-
SMILES	ALR inh	Yeast superoxide	A3G deaminase	NRP1-CendR mod	PfM18AAP inh	A3A deaminase
O=C(NCCC(F)(F)F)C1Cc2c(-c3ccc(Cl)cc3)ccnc2O1 (stereo not drawn)	.	.	.	27	.	.
Cc1nc(SCC(=O)NCC2CCCO2)c2c3c(sc2n1)CCCC3 (stereo not drawn)	?	-	-	30	-	-
CCN(CC)c1ccc(NC(=O)c2cncc(Br)c2)cc1	99	-	-	-	-	-
CCOC1(c2ccccc2)CC1C(=O)N/N=C/c1cccc([N+](=O)[O-])c1 (stereo not drawn)	-	-	-	-	-	-
Cn1cc(SCC(=O)N2CCN(c3ccccc3)CC2)c2ccccc21	98.0	-	-	-	-	-
CCN(CC)CCn1c2c(c(SCC(=O)Nc3nc(C)cs3)nc1=O)CCC2	99	-	-	-	.	-
O=C(Nc1ccc2c(c1)Cc1ccccc1-2)c1cccnc1	-	-	-	20	-	-
O=c1c(Cl)c(N2CCN(c3ccccc3)CC2)cnn1C12CC3CC(CC(C3)C1)C2	85.8	-	-	-	-	-
CCN(CCCNC(=O)CCNC(=O)Cn1cnc2ccccc2c1=O)c1ccccc1	99	-	-	-	-	-
CN(C)c1ccc(-c2ccnc3c2CC(C)(C(=O)Nc2ccc4c(c2)OCO4)O3)cc1 (stereo not drawn)	.	.	.	-	.	.
Cc1cc(C(=O)N/N=C/c2c(CO)cnc(C)c2O)c2ccccc2n1	-	-	-	-	-	-
CN(C)NC(=S)NC(=O)C12CC3CC(CC(C3)C1)C2	92	-	-	-	-	-
N#C/C(=C(/O)CSc1ccccn1)c1nc2ccccc2s1	82.2	-	-	-	-	-
CSc1nc(NCCOCCO)c2sc3nc(-c4ccco4)c4c(c3c2n1)CCC4	96.5	-	-	-	-	-
CN(C)CC(=O)Nc1ccc2cn[nH]c2c1	-	-	-	-	-	-
CCN(CCCNC(=O)C1CCC(=O)N1C(C)C)c1cccc(C)c1 (stereo not drawn)	99.1	-	-	-	-	-
Cc1cccc(CCN2CCN=C2Nc2ccccc2)c1	-	-	-	27	.	-
Cn1c2ccccc2c2cc(/C=C(\NC(=O)c3ccccc3)C(=O)O)ccc21	86	-	-	-	-	-
C=CCc1c(C)nc2c(C)cccc2c1SC(=N)N	100	-	-	-	-	-
COc1ccc(Br)cc1[C@H]1[C@H]2C=CC[C@@H](C)[C@@H]2C(=O)N1Cc1ccccc1	.	.	-	-	.	-
CCOc1cc(/C=N/NC(=O)CCn2nc(C)cc2C)ccc1O	98.7	-	-	-	-	-
CN(C)Cc1ccccc1Sc1ccc(Br)cc1	-	-	-	-	-	-
CCN1CCN(CCNC(=O)CS(=O)(=O)Cc2nc(-c3ccc(C)cc3)oc2C)CC1	-	-	-	-	-	-
O=C(Nc1c(C(=O)O)[nH]c2ccccc12)NC1CCCCC1	98	-	-	-	-	-
O=C(CN1CCN(C(=O)c2ccco2)CC1)Nc1cc(Cl)ccc1Cl	-	-	-	-	-	-
SMILES	ALR inh	Yeast superoxide	A3G deaminase	NRP1-CendR mod	PfM18AAP inh	A3A deaminase
CC(C)C(C)NC(=O)COc1ccc([N+](=O)[O-])cc1Cl (stereo not drawn)	-	-	-	-	-	-
CC(NC(=O)c1ccc(S(=O)(=O)N(C)C)cc1)c1ccccc1 (stereo not drawn)	-	-	-	-	-	-
Cc1cc(C)c(C)c(S(=O)(=O)Nc2cccc(S(=O)(=O)Nc3ccccc3C(=O)O)c2)c1C	-	-	-	-	.	-
Cc1ccc2c(c1)N(CCCC(=O)NCCCN1CCCCC1)C(=O)CO2	-	-	-	-	-	-
O=C(/C=C/c1ccc(Cl)cc1)N1CCN(c2ccc([N+](=O)[O-])c(N3CCOCC3)c2)CC1	-	-	.	-	-	.
CCOC(=O)c1ccc(S(=O)(=O)NNC(=O)c2cccc(N(C)C)c2)cc1	82	-	-	-	-	-
COc1ccc(-c2coc3cc(O)ccc3c2=O)cc1O	76.9	-	-	-	-	-
CCC1Nc2ncnc(N3CCCCC3)c2N(Cc2ccccc2)C1=O (stereo not drawn)	-	-	-	-	.	-
Cc1ccccc1S(=O)(=O)N(CC(O)CN1CCCCC1)c1ccccc1 (stereo not drawn)	-	-	-	-	-	-
O=C(O)c1ccccc1C(=O)N1CCN(Cc2ccc3c(c2)OCO3)CC1	.	.	-	-	29	-
CC(=O)NC(c1cccc(F)c1)c1nc(-c2cccc(C(F)(F)F)c2)cs1 (stereo not drawn)	.	.	.	25.3	.	.
